In ChEMBL document CHEMBL4513216, “Probing the Open Global Health Chemical Diversity Library for Multistage-Active Starting Points for Next-Generation Antimalarials” (ACS Infect Dis, 2020) one finds INHIBITION data, which are given here for 55 molecules.

In all, about 65,000 compounds went through this assay and about 2,100 (3.2%) showed an effect of 50% or more. The median lay at about -52%. What follows is part of a selection rich in strong results, with near analogues and random picks from the rest.

The experiment deals with Plasmodium falciparum. As to the kind of experiment: Screen against P. falciparum Asexual Blood Stage (ABS), at 5uM. The following applies: tested at 5 uM. The class given is functional, Dd2.
As for `CC(=O)N1CCCC2(C1)CN(C(=O)C1CCCCC1)CCO2` (stereo not given), the INHIBITION is -104%. With `CC(=O)N1CC2(CCN(Cc3ccc(Cl)cc3)C2)Cc2ccccc21` (stereo not given) the figure was 9.12%; with `CN(C(=O)Nc1ccncc1)C1CCN(c2ccc(Cl)cc2)CC1`, -10.2%; with `CN1C(Cn2cccn2)C[C@@H]2CN(Cc3nccs3)CC[C@@H]21` (stereo not given in full), -108%. With `CS(=O)(=O)NCCCN1CCCC1c1ccccc1` (stereo not given) the figure was -93.1%. The same measure for `Oc1cc(CCC2CCCCN2)cc(-c2cccnc2)c1` (stereo not given): 69%; for `CN1CCN(Cc2cn3c(n2)CN(C(=O)N2CCOCC2)CC3)CC1`: -121%. With `CNS(=O)(=O)c1cccc(C(C)NCc2cccc(C)c2C)c1` (stereo not given), the INHIBITION amounted to 69.7%. With `Cc1cnn(C2CCCN(C(=O)c3cccc4c3OCO4)C2)c1` (stereo not given) the figure was -116%. For `Cc1ccc(C(C)N(C)Cc2nc3c(cnn3C)c(=O)[nH]2)cc1` (stereo not given), the INHIBITION was -137%. With `CCc1nc(CNc2cc(C)nc(-c3cccnc3)n2)cs1` the figure was -19.9%; with `CCN(CC)S(=O)(=O)N1CC[C@H](c2ccccc2)[C@@H]2[C@H]1CCCCN2C`, 41.2%; with `Cn1nc(COc2cccnc2)c2c1CCN(CC1CC1)C2`, -64%. With `COCCc1noc(CN2CCc3nn(C(C)C)c(=O)cc3C2)n1` the figure was -60.6%; with `Cc1cnc(CN(Cc2cccc(O)c2)CC2CC2)cn1`, -23.7%.

On to `CCC[C@H]1CN(S(=O)(=O)N(C)Cc2ccccc2)C[C@@H]1N`, for which the INHIBITION is given as 68.1%.

For `Cc1ccccc1OCC1CCCN(C(=O)CN(C)C2CCNCC2)C1` (stereo not given), the INHIBITION came out at 57.5%. The same measure for `N#Cc1cnc(NCCCN2C(=O)COc3ccccc32)c(Cl)c1`: -73.7%. Turning to `CCNC(=O)[C@@H]1C[C@@H](N)CN1Cc1ccc(Sc2ccc(C)cc2)o1`, the INHIBITION is reported as 63.9%. As for `CNC(=O)C1CCN(C(=O)CCn2cccn2)CC1`, the INHIBITION was -104%. With `Cn1cc(-c2nc(C3CCN(CC4CC4)CC3)cc3c2ncn3C)cn1` the figure was -98.2%. With `COCC1CN(C(=O)Cc2ccccn2)Cc2ncnn2C1` (stereo not given) the figure was -70.5%; with `CCC(C)C(=O)Nc1ccc(CCN2CCOCC2)cc1` (stereo not given), -81%; with `Cc1ccc(C(C)N(C)Cc2nc3c(cnn3C)c(=O)[nH]2)s1` (stereo not given), 50%. With `CCN(CC1CN(Cc2cccc(C#N)c2)CCO1)c1cccnn1` (stereo not given) the figure was -83.6%; with `Fc1ccc(-c2cnc(CN3CCn4c(nnc4C4CC4)C3)o2)cc1`, 53.1%; with `c1coc(CN2CC[C@H]3O[C@@H](COCC4CC4)CC[C@H]32)c1`, -93.2%. `CC(C)(C)c1cc(CN2C[C@@H]3CC[C@H]2CN(Cc2cscn2)C3)n[nH]1`: the INHIBITION was 20.1%. With `Cc1cc(C)c2cc(CNCC3CCCO3)c3nn(C)c(=O)n3c2c1` (stereo not given) the figure was 7.98%; with `O=C1COC2(CCN(Cc3ccoc3)CC2)CN1c1ccsc1`, -66%. The same measure for `c1cncc(-c2ccc3c(c2)CCC32CCN(Cc3nccs3)CC2)c1`: 49.1%; for `COc1ccc(C2=Nn3c(CN)nnc3-c3ccccc3C2)cc1`: 64.8%; for `c1cc(CNCc2ccnc(N3CCOCC3)c2)c2c(c1)OCO2`: -31.4%. The same measure for `O=C(c1cccc(Cn2ccnc2)c1)N1CCCC(n2ccnc2)C1` (stereo not given): -59.1%; for `CCc1noc(CN2CCN(CCO)CC2)n1`: -176%; for `O=C(NCCNc1cc(N2CCCC2)cnn1)Nc1ccccc1F`: -93.6%.

`CN(C)C(=O)c1cnc2n1CCN(Cc1ccc3c(c1)OCO3)C2`: the INHIBITION is on record as 24.3%. With `COc1ccc2c(c1)C(NCCc1ccccn1)CCCO2` (stereo not given) the figure was 57.6%. With `Cc1csc(N2CCCN(C3Cc4ccccc4C3)CC2)n1` the figure was -1.32%; with `Cc1nc(N2CCOCC2)nc2c1CCN(C(=O)N1CCCC1)CC2`, -112%; with `c1ccc2sc(N3CCC4(CCCN4Cc4ncc[nH]4)CC3)nc2c1`, 20.4%. The same measure for `CC(=O)Nc1ccc(C(=O)N(C)Cc2ccc(F)cc2F)s1`: -10.9%; for `Cc1cc(NC(=O)NCc2cccnc2OC2CCCC2)n(C)n1`: -37%. Consider `COc1c(CNCc2ccnc(N3CCCCC3)c2)c(C)nn1C`, for which the INHIBITION is reported as -15.8%.

`Cc1cc2n(n1)CC(CNCc1ccc(-n3cccn3)nc1)CN2` (stereo not given): the INHIBITION amounted to 15.1%. The same measure for `CNS(=O)(=O)c1cc(C)c2[nH]c(=O)cc(C)c2c1`: -73.5%; for `CN(C)CCNC(=O)c1nc2c(s1)CCCN2C(=O)C1CC1`: 25.4%. With `Cc1nn(C)c(C)c1-c1ccnc(N(C)Cc2nc(C(C)C)no2)n1` the figure was 66.3%; with `CCc1ccc(C(C)NC(=O)CN(C)Cc2ccc(C)o2)cc1` (stereo not given), 13.3%. The same measure for `Cc1ccc(CNC(=O)NC2CCCc3c2cnn3CCO)cn1` (stereo not given): -91.3%; for `Oc1cc(-c2ccsc2)nc(C2CCN(Cc3cccnc3)CC2)n1`: -96.9%.

Consider `COCCS(=O)(=O)Nc1ccc(-n2cncn2)c(F)c1`, for which the INHIBITION was 68.3%. As for `O=C(c1c[nH]c(=O)[nH]c1=O)N1CCCC(c2cnccn2)C1` (stereo not given), the INHIBITION is listed as -173%. The same measure for `CCOc1cccc(C(=O)Nc2ccncc2)c1`: -39.7%. With `Cc1ccc(CN2CCC3(CCC3NS(=O)(=O)c3ccccc3)CC2)o1` (stereo not given) the figure was 62.4%.
